Compound activity (PubChem)
ERa SRC1 inh = ER-alpha (human) coactivator binding inhibition; inhibition, % at 25.6 µM; actives 1.7% (n = 86,000); TR-FRET ER-alpha LBD / SRC-1 peptide, estradiol-bound; P03372; AID 629; in the data active = inhibition above about 50%
ERa coact pot = enhances coactivator binding to human estrogen receptor alpha; coactivator binding (% of control), % at 25.6 µM; TR-FRET ERalpha-LBD/SRC-Cy5 coactivator binding, 2 h; 100 = basal binding, no effect; actives 1.3% (n = 86,000); P03372; in the data active = activity above about 200%;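 also: binding measured in presence of low estradiol as agonist stimulus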
Mac1 fbg inh = inhibitors of human CD11b/CD18 binding to fibrinogen. P05107+P11215. K562 CD11b/CD18 adhesion to fibrinogen, ATPlite luminescence; Mn2+ added to activate the integrin. actives 0.54% (n = 93,000). inhibition, % at 10 µM. AID 1497;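 active = primary inhibition of 50% or more at 10 µM, then 40% or more on retest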
CD11b adhes enh = enhancers of human CD11b/CD18 binding to fibrinogen; K562 CD11b/CD18 adhesion to fibrinogen, ATPlite luminescence; activation, % at 10 µM; actives 0.07% (n = 93,000);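 active = 10 µM primary screen giving 50% or more activity, confirmed by 40% or more on retest at that dose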
FAK inh = blocks human focal adhesion kinase activity; Q05397; biochemical FAK kinase activity assay; inhibition, %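 (tested at 7 µM)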; actives 0.84% (n = 97,000)
ERb SRC1 inh = ER-beta (human) coactivator binding inhibition. inhibition, % at 25.6 µM. actives 1.3% (n = 86,000). TR-FRET ER-beta LBD / SRC1-Cy5 peptide binding; receptor agonist-loaded with 1 µM estradiol. Q92731;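 active = compounds whose percent inhibition of the receptor-coactivator binding signal exceeds about 50% in the single-dose screen, limit read from the data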
Target sequence (Q92731 whole entry, looked up, the tested form may be a part): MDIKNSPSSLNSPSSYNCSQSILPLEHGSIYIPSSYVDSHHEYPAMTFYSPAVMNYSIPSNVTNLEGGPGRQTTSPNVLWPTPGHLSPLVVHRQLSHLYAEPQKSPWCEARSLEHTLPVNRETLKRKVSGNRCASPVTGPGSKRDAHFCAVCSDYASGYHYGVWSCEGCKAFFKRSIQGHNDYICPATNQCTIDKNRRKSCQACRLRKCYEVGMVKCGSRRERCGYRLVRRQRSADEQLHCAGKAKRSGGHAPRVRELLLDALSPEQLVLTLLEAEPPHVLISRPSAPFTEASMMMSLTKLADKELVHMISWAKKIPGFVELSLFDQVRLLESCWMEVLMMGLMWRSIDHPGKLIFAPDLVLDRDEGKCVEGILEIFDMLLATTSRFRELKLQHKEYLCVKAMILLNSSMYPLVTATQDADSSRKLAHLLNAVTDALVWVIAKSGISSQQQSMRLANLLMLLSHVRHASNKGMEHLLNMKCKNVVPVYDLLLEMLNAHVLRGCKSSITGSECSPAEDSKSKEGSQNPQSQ
FAK inh conf = FAK (human) inhibition confirmed | shares compounds with FAK inh | FAK kinase biochemical inhibition assay | inhibition, % at 7 µM | actives 28% (n = 750)
Of the large screens only hits and unclear results are named; the others gave an inactive call (follow-up assays come after a bar, where shown); [ ] = another dose, or the depositor's remark. Rows were chosen to be rich in hits. Some 3.5% of all compounds tested hit in one or more screens of this group. Rule as the data show it, unless noted: active = inhibition above about 19%; inactive = the rest.

Cc1[nH]nc(-c2ccc(O)c(C)c2O)c1-c1cnn(-c2ccccc2)c1	none
CCS(=O)(=O)Nc1cc(-c2nc3cccnc3s2)ccc1C	none
O=C(Nc1ccc2oc(-c3ccncc3)nc2c1)c1c(F)c(F)c(F)c(F)c1F	ERa coact pot 266
O=C1CCCCCN1C(=O)c1ccc(C(=O)N2CCCCCC2=O)cc1	none
COc1ccc(C(=O)CSc2nnc(-c3ccc(C)cc3)o2)cc1	ERa SRC1 inh 51[fluorescence artefact?]
Cn1cccc1CC(=O)N/N=C/C(Cl)=C/c1ccccc1	none (no result: ERa SRC1 inh, ERa coact pot, FAK inh, ERb SRC1 inh)
Cc1nn(-c2ccccc2)c2sc(C(=O)C(C#N)c3ccccn3)cc12 (stereo not given)	ERa SRC1 inh 79[fluorescence artefact?], ERb SRC1 inh 93[fluorescence artefact?] (no result: FAK inh)
CCOc1ccccc1-n1nnnc1SCC(=O)NC(=O)NCc1ccco1	ERa SRC1 inh 77[fluorescence artefact?], ERb SRC1 inh 62 (no result: FAK inh)
CCOC(=O)CNC(=O)CSc1nnc(Cn2c(=O)sc3ccccc32)n1C	none (no result: Mac1 fbg inh, CD11b adhes enh, FAK inh)
CC(NC(=O)C1CC1)C(c1cccs1)N1CCN(c2ccccc2)CC1 (stereo not given)	ERb SRC1 inh 56[fluorescence artefact?] (no result: Mac1 fbg inh, CD11b adhes enh, FAK inh)
C=CCn1c(SCC(=O)c2ccc(CNC(C)=O)o2)nc2scc(C3CC3)c2c1=O	FAK inh 27 | FAK inh conf inactive
O=C(NCc1ccccc1)c1ccc2nc(-c3ccco3)c(-c3ccco3)nc2c1	ERa SRC1 inh 93[fluorescence artefact?], FAK inh 45, ERb SRC1 inh 97[fluorescence artefact?] | FAK inh conf inactive
CCOc1cc(CNc2ccc(O)cc2)cc(Br)c1OCc1ccccc1F	FAK inh 22 (no result: ERa SRC1 inh, ERa coact pot, ERb SRC1 inh) | FAK inh conf inactive
CCOC(=O)c1cccc2c1-c1ccccc1/C2=N/O	FAK inh 49 | FAK inh conf 26
CCOc1ccc2nc(Nc3nc(CSc4nnnn4-c4ccccc4)cc(=O)[nH]3)nc(C)c2c1	ERa SRC1 inh 70[fluorescence artefact?], ERa coact pot 216[fluorescence artefact?]
Cc1ccc2nc(SCc3cccc([N+](=O)[O-])c3)nc(C)c2c1	none (no result: ERa SRC1 inh, ERa coact pot, ERb SRC1 inh)
COc1cccc(N2C(=O)Nc3ccccc3C2(O)C(=O)NCc2ccc3c(c2)OCO3)c1 (stereo not given)	none (no result: FAK inh)
Cc1ccc(S(=O)(=O)NCCNc2ccc([N+](=O)[O-])cc2C(F)(F)F)cc1	none (no result: ERa SRC1 inh, ERa coact pot, ERb SRC1 inh)
CC(=O)Nc1ccc2[nH]c(C)cc(=O)c2c1	ERa SRC1 inh 77, FAK inh 81 | FAK inh conf inactive
CC(C)(C)NC(=O)NC(=O)CSc1nnc2ccccn12	none
CCOC(=O)c1sc(NC(=O)CSc2nnc(C(C)C)n2C)nc1C	none (no result: Mac1 fbg inh, CD11b adhes enh)
Cc1cc(NC(=O)CSc2nc(-c3ccc(F)cc3)cs2)no1	none
CC(=O)c1ccc(NC(=O)c2ccc3nc(-c4ccco4)c(-c4ccco4)nc3c2)cc1	ERa SRC1 inh 92[fluorescence artefact?], FAK inh 84, ERb SRC1 inh 95[fluorescence artefact?] | FAK inh conf 30
CC1(C)CC(=O)N(CC(=O)NCc2ccc(F)cc2)c2ccccc2S1(=O)=O	none
Cc1cccc(NC(=O)CSc2nc3ccccc3c3nc(CCc4c(C)n[nH]c4C)nn23)c1	ERa SRC1 inh 66.5[fluorescence artefact?]
COC(=O)C1=C(N)N(c2ccccc2C(F)(F)F)C2=C(C(=O)CCC2)C1c1ccc2c(c1)OCO2 (stereo not given)	none
COc1ccc(-n2nc3c(c2NC(=O)c2c(-c4ccccc4Cl)noc2C)CS(=O)(=O)C3)cc1	none
Cc1cc(NC(=O)CSc2ccc(-c3nc4cc(C)c(C)cc4[nH]3)cn2)no1	ERa coact pot 242.8[fluorescence artefact?]
CCOC(=O)c1ccc2ncc(C(=O)OCC)c(NCc3ccco3)c2c1	FAK inh 23 | FAK inh conf inactive
CC(=O)N1c2ccccc2C(C)(C)C2CCC(C)CC21 (stereo not given)	none (no result: Mac1 fbg inh, CD11b adhes enh)
CCOc1ccc(CCNS(=O)(=O)c2c(C)n[nH]c2C)cc1OCC	none
N#CC1=C(N)OC2=C(CC/C2=C\c2ccc(F)cc2)C1c1ccc(F)cc1 (stereo not given)	none (no result: ERa SRC1 inh, ERa coact pot, FAK inh, ERb SRC1 inh)
Cc1ccc2[nH]c3c(N4CCN(Cc5ccc6c(c5)OCO6)CC4)ncnc3c2c1	Mac1 fbg inh 91, FAK inh 38 | FAK inh conf inactive
CCc1nc(SCC(=O)Nc2cc(C)on2)c2c(C)c(C)sc2n1	ERa coact pot 234.0[fluorescence artefact?]
